Screening results from PubChem.
This is a sample that favours compounds with a hit; in the whole collection about 5.4% have one here.
ALOX12 inhib – blocks human 12-lipoxygenase activity; P18054; AID 1452; 150,000 compounds, 0.12% hits; Potency, µM (highest dose often 57.1 µM), for inactives: at the highest dose activity change, negative = inhibition, actives largely listed as inhibitors; purified 12-hLO, xylenol orange hydroperoxide absorbance; also: potency is read from the fitted curve at half-maximal effect; nearly all actives have a fitted effect of over 55% in size
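Lipoxygenase turnover measured by absorbance at 573 and 405 nm after Fe-XO development. Human 12hLO 150 nM, arachidonate 40 uM, pH 7.0 Hepes buffer with detergent; 15 min compound preincubation, 30 min reaction.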
PNC inhibitor – blocks assembly of the perinucleolar compartment. PC3M PTB-GFP, PNC prevalence imaging, 16 h; active compounds read low. 140,000 compounds, 3.1% hits. activity change (PNC), negative = inhibition, % at 10 µM. AID 2417;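 active = readout at or below -70, meaning at least 70% loss of cells showing the perinucleolar compartment, a nuclear body marking cancer cells; inconclusive = readout between -30 and a set limit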;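 also: plate controls were DMSO wells for no effect and camptothecin positive control wells for full effect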
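Read-out is percentage of cells bearing a perinucleolar compartment, from automated 20x imaging of fixed, Hoechst-stained PC3M PTB-GFP cells. Cells were seeded 4 h, then exposed 16 h to compound (23 nl of library stock) in duplicate plates.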
15-hLO-2 inh – inhibitors of human 15-lipoxygenase 2 (ALOX15B) | O15296 | purified 15hLO-2, xylenol orange hydroperoxide absorbance | Potency, µM (doses to about 57.1 µM), for the others: at the top dose activity change, negative = inhibition, actives largely listed as inhibitors | 110,000 compounds, 0.56% hits; also: potency is read from the fitted curve at half-maximal effect; nearly all actives have a fitted effect of over 60% in size
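Purified human 15hLO-2 (50 nM final) preincubated with compounds 15 min at room temperature in 25 mM Hepes pH 7.5, 0.01% Triton X-100, then 45 uM arachidonic acid added for 90 min; hydroperoxide detected via ferrous/xylenol orange, 573/405 nm absorbance ratio.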
IMPase inh – cell-permeable inhibitors of inositol monophosphatase (IMPase); P97697; CHO-M1 cells, IP1 accumulation, HTRF TR-FRET ratio; inhibition (IP1 accumulation), % at 46.1 µM; 120,000 tested, under 10 active; AID 901; active = well fitted curve in the direction sought with a large enough effect in the signal ratio, not every such curve was filed as active; inconclusive = small, poorly fitted or top-dose-only effect, or a change in a side signal; inactive = no such curve, though single readings can be large or run the other way; the % refers to the signal ratio;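 also: cells stimulated with carbachol in lithium chloride buffer; plate controls were DMSO basal wells for no effect and reference inhibitor wells for full effect; higher means more IMPase inhibition seen as more IP1 and lower FRET ratio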
Target sequence (P97697 whole entry, looked up): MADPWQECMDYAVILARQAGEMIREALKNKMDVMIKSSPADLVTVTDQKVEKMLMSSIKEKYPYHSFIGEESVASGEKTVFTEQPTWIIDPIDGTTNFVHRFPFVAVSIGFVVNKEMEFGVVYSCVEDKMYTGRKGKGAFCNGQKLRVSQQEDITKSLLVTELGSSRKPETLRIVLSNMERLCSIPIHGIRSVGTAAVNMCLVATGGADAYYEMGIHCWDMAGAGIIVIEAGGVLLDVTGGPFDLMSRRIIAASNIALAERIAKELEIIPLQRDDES
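Seeded CHO-M1 cells were dosed with compound at up to 46 uM, stimulated with carbachol for 30 min, then lysed in IP-One detection reagents. Higher IP1 lowers the TR-FRET signal.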
IMPase Li cell – cell-permeable IMPase inhibitors with lithium potentiation; CHO-M1 cells, IP1 TR-FRET (IP-One), carbachol + lithium; Potency, µM (titrated, usually from 59.4 µM), for inactives: at the highest dose activity, negative = IMPase inhibition, hits mostly inhibitors; 210,000 compounds, 0.35% hits;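 also: IP1 builds up when IMPase is blocked and the TR-FRET signal falls; potency is read from the fitted curve at half-maximal effect; plate controls were basal vehicle for no effect and high inhibitor control for full effect; nearly all actives have a fitted effect of over 50% in size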
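Concentration–response in CHO-M1 cells, lithium-potentiated; 30 min at 37C. IP1 detected by competitive TR-FRET after 10 min lysis at RT. Hill-fitted AC50.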
HPGD inh – HPGD (human) dehydrogenase inhibition; P15428; purified HPGD, NADH fluorescence kinetic, PGE2 substrate; Potency, µM, inactives show top-dose activity change, negative = inhibition, usual class: inhibitors; 150,000 compounds, 4.3% hits; AID 894; active = well fitted inhibition curve with a large enough effect, not every such curve was filed as active; inconclusive = small, poorly fitted or top-dose-only effect, or another doubt; inactive = no such curve, though single readings can be large or run the other way; also: potency is read from the fitted curve at half-maximal effect
Target sequence (P15428 whole entry, looked up): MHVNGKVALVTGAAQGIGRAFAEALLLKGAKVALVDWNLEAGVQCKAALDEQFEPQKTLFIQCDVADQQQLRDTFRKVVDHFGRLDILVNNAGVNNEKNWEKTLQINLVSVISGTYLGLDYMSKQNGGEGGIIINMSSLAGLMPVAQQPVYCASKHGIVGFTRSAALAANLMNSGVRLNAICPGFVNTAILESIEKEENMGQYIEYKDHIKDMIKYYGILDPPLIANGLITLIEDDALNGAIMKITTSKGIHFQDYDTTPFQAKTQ
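20 nM HPGD preincubated 15 min at room temperature with compound in 50 mM Tris-HCl pH 8, 0.01% Tween 20. Started with 1 mM NAD+ and 30 uM prostaglandin E2; NADH fluorescence (360/450 nm) read 5 times over 30-s intervals, last minus first.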
Active calls of the source: *; u = inconclusive; x = no result shown; [ ] = dose if it differs, or a comment. Unless noted, calls follow the shape of the dose curve; as a rule, active = well fitted curve in the direction sought with a large enough effect; inconclusive = small, poorly fitted or top-dose-only effect, or another doubt; inactive = no such curve, though single readings can be large; an effect the other way counts as inactive or inconclusive. Unless noted, % is scaled to controls: 0 for no effect and ±100 for the full control effect.

SMILES | ALOX12 inhib | PNC inhibitor | 15-hLO-2 inh | IMPase inh | IMPase Li cell | HPGD inh
O=C(O)CSc1c(-c2ccccc2)[nH]c2ccccc12 | -2% | -85* | x | x | -2% | -16%
O=C(Cc1ccccc1)NCC1CCCO1 (stereo not given) | -2% | 35 | -2% | -6 | -22%[38.3 µM] | -27%
CCOC(=O)N1CCC(N2C(=O)c3ccc(C(=O)NCc4ccc(F)cc4)cc3C2=O)CC1 | -1% | 14 | x | -7 | 5% | -9%
COc1ccc(NC(=O)c2ccc(COCC(F)(F)C(F)F)cc2)cc1OC | 9% | u | x | 3 | 17% | -12%
CC(=O)Nc1ccccc1C=C1c2ccccc2-c2ccccc21 | -1%[11.4 µM] | x | -4%[11.4 µM] | x | 0% | -8%
CCc1ccc(N2C(=O)CN(Cc3cc(OC)c(OC)c(OC)c3)C2=S)cc1 | 0% | -81* | x | x | 1% | -8%
CCc1nnc(NC(=O)CSc2nnc(-c3ccccc3NC(=O)c3ccccc3)o2)s1 | 2% | -8 | -12% | 6 | u | u
Cc1cccc(CNc2ccnc(-c3ccc(N(C)C)cc3)n2)c1 | u | x | 39% | x | -1% | u
O=C(O)c1nnsc1-c1ccc(-c2snnc2C(=O)O)cc1 | 3%[11.4 µM] | x | -5%[11.4 µM] | x | -1% | -22%
O=C(OCc1nc2ccccc2s1)c1cccc(S(=O)(=O)N2CCOCC2)c1 | -6% | -100* | 3% | 2 | -1%[38.3 µM] | -18%
CCOC(=O)/C(C)=N/NC(C)=O | x | x | x | x | 15% | -3%
CC(=O)Nc1ccc2nc(-c3cccnc3)[nH]c2c1 | 1% | -100* | x | -16 | 0% | u
Cn1c(Cc2ccccc2)nnc1SCC(=O)Nc1ccc2c(c1)OCO2 | 2% | 22 | -3% | 6 | 3% | 2%
O=C1c2sc3nc4c(c(=O)n3c2C(=O)N1c1ccccc1)CCC4 | -8% | u | -16% | 7 | x | x
COc1ccc(C(=S)N2CCCCCC2)cc1 | -8% | u | x | 4 | -2% | 16µM*
Cc1csc(NC(=O)CCCSc2nc3ccccc3s2)n1 | u | -5 | 41% | -16 | 43%[38.3 µM] | 14µM*
O=C(Nc1nccs1)c1ccc(COc2ccccc2Br)o1 | -4% | -88* | 21% | 1 | 3% | -25%
CCn1c(SCC(=O)N2CCCc3ccccc32)nnc1-c1ccco1 | 3% | -9 | -8% | -5 | -9%[38.3 µM] | -11%
Cc1ccc(Cl)cc1NC(=O)COC(=O)c1ccc(COc2ccc3c(C)cc(=O)oc3c2)cc1 | -4% | -113* | x | x | -6% | u
COc1ccc(CNc2cc(-c3ccoc3)ncn2)c(OC)c1 | x | x | 29% | x | 10% | x
CCN(CC)S(=O)(=O)c1cccc(-c2n[nH]c(=S)n2C(C)COC)c1 (stereo not given) | x | x | x | x | 8% | x
CC(C)[C@@H]1NC(=O)[C@H](CCCCN)NC(=O)[C@H](Cc2c[nH]c3ccccc23)NC(=O)[C@H](Cc2ccc(O)cc2)NC(=O)[C@H](C)N(C)C(=O)[C@H](Cc2ccccc2)NC1=O | -6% | x | 14% | 10 | x | x
CCCCC#Cc1ccccc1CC(=O)Nc1ccccc1 | -4% | -119* | -5% | x | 15% | -7%
CN(c1ccccc1C(=O)NCc1ccco1)S(C)(=O)=O | 0% | u | 0% | 7 | 5%[38.3 µM] | -6%
CCN(C(=O)CCc1nc(-c2ccc(C)cc2)no1)c1cccc(C(F)(F)F)c1 | x | x | x | 11 | x | x
SMILES | ALOX12 inhib | PNC inhibitor | 15-hLO-2 inh | IMPase inh | IMPase Li cell | HPGD inh
C=CCN=C(CC)C1=C(O)CCCC1=O | -7% | -109* | -2% | 2 | x | x
COCCn1c(=O)c(-c2ccc(F)cc2)nc2cnc(OCc3ccccc3)nc21 | -1% | x | 0% | x | 0% | u
Cc1ccccc1N1C(=O)c2sc3nc4c(c(=O)n3c2C1=O)CCC4 | -2% | -4 | -21% | 4 | -2%[38.3 µM] | 32µM*
O=C(Nc1ccc(Cl)cn1)c1ccc(COc2ccccc2Br)o1 | x | x | x | x | 2% | x
COC(=O)N/N=C\c1c(C)nn(-c2ccccc2)c1Cl | -1% | -20 | x | -1 | 6% | -20%
Cc1cccc(CNc2ncncc2-c2ccccc2Cl)c1 | x | x | 10% | x | 23% | x
CCCC(=O)N(c1ccc2oc(-c3ccccc3)c(C(=O)OCC)c2c1)S(=O)(=O)c1ccc(C)cc1 | x | x | x | -7 | x | x
CCCOC(=S)Nc1ccccc1 | 5% | -1 | -1% | 3 | -12%[38.3 µM] | 22µM*
NS(=O)(=O)c1ccc(CCNC(=O)c2cc(-c3ccccn3)nc3ccc(Br)cc23)cc1 | x | x | x | x | 11µM* | x
Cc1cc(=O)oc2c1ccc1oc(/C(=N/O)c3ccccc3)c(C)c12 | -3% | 38 | u | 22 | 47%[38.3 µM] | 13µM*
CCOC(=O)CSc1c(-c2ccccc2)c2cc(Cl)ccc2[nH]c1=O | 2% | -17 | x | -9 | 4% | 18µM*
O=C(c1cccc(F)c1)N1CCC2(CC1)CN(c1ccccc1)C2 | -14% | x | -9% | x | -1% | -8%
CN(C)c1ccc(NC(=O)CSCc2nc3c(nnn3Cc3ccc(F)cc3)c(=O)[nH]2)cc1 | -16% | -15 | -19% | 7 | 85%[38.3 µM] | 22µM*
C/C(N)=C(/C#N)C(=O)CSc1nc2ccccc2c(=O)n1-c1ccc(C)c(Cl)c1 | -3% | 29 | x | 4 | 11µM* | -20%
NS(=O)(=O)c1ccc(NC(=O)CCc2ccccc2)cc1 | -2% | -10 | -2% | 8 | -9%[38.3 µM] | -4%
CN(C)C(=O)c1ccc(NC(=O)c2cncc(Br)c2)cc1 | -4% | -100* | x | 3 | 4% | -25%
O=C(O)C1CCCN1S(=O)(=O)c1ccc2ccccc2c1 (stereo not given) | 7% | -100* | x | 3 | -11% | u
COc1ccc(-c2nnc(SCC(=O)Nc3sc4c(c3C#N)CCCC4)n2-c2ccccc2)cc1 | 6% | -86* | x | -13 | 14% | -11%
CSC1=NSC2=NC(=O)/C(=C\c3coc4ccccc4c3=O)C(=N)N12 | -20% | u | x | x | 10% | 32µM*
N/C(=N\OC(=O)c1ccc(Cl)cc1Cl)c1cccnc1 | x | x | x | x | 2% | x
Brc1ccc2c(c1)C(C1=NCCN1)c1ccccc1CS2 (stereo not given) | 0% | -109* | x | x | 9% | 4%
O=C(CCSc1ccccc1)Nc1ncccn1 | -1% | -14 | 3% | 1 | 7% | -12%
COc1cccc(-c2cc(C(F)(F)F)nc(NCc3ccco3)n2)c1 | -9% | -100* | x | 15 | 12% | -29%
COc1ccc(C2C(C#N)=C(N)Oc3cc(C)n(Cc4ccco4)c(=O)c32)cc1 (stereo not given) | 3% | 25 | 3% | 1 | 1%[38.3 µM] | 3%
